From PubChem BioAssay AID924 (National Center for Advancing Translational Sciences (NCATS), 2007) come the findings set out here.

Several values for one entry are separate records, joined by “and”; a condition that tells them apart may be missing. Identical values can stand only once. In all, about 130,000 compounds went through this assay and about 1,200 (0.92%) were called active. About 3% were inconclusive and are not listed. The call rests on the fitted dose curve; in most records, active means well fitted cell-killing curve with a large enough effect; inconclusive means small, poorly fitted or top-dose-only effect; inactive means no such curve, though single readings can be large or run the other way. The entries come from a sample that favours actives as a whole.
Potency means the concentration at half of the fitted maximal effect.

The nature of the test: qHTS Screen for Compounds that Selectively Target Cancer Cells with p53 Mutations: Cytotoxicity of p53ts Cells at the Permissive Temperature. Further: nearly all actives have a fitted effect of over 55% in size.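 On activity change, negative = cytotoxicity: 0% = DMSO and -100% = full killing by reference compound.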 The note with it: H1299-p53A138V at 32C, ATP luminescence viability, 24 h; series mostly up to 46.1 µM; activity change, negative = cytotoxicity: at the top concentration. An excerpt:
NIH Chemical Genomics Center [NCGC] NIH Molecular Libraries Screening Centers Network [MLSCN] MLSCN Grant: 1 X01 MH079844-01 Assay Submitter (PI): Dr. SUN, YI, University of Michigan NCGC Assay Overview: Synthetic Lethal Screen for Compounds to Kill Cancer Cells with p53 Mutation. Tumor suppressor gene p53 serves as a major cellular barrier against tumorigenesis. […] The goal of this screening is to identify small molecule probes that selectively kill cancer cells with mutations in p53. This screening was carried out using two lines of H1299 lung cancer cells. The H1299-p53 A138V line express a temperature sensitive p53 mutant (p53ts) in which the mutant p53 protein (A138V) is in the mutant confirmation when grown at 39C (the nonpermissive temperature) and in the wild type conformation when grown at 32C (the permissive temperature). A H1299-neo line (p53 null) grown at both 39C and 32C were used as counter-screens to filter out false positive associated with temperature shifting. The small molecular compounds that selectively target mutant p53-containing cancer cells were selected as candidate probes for further study. A cytotoxicity assay based on the measurement of ATP contents in cells was used in this screen. Concentration-responses of all the compounds in the library collection were determined in qHTS using the cell lines and temperature conditions as above.
NCGC Assay Protocol Summary: Both the H1299-p53A138V and H1299-neo cell lines were provided by Dr.Yi Sun, a PI at the University Michigan. The cells were maintained and cultured at 37C. The resuspended frozen cells were used to plate the cells in the 1536-well assay plates at a density of 600 cells per well in 5 ul medium. The assay plates with the cells were incubated at 37C for 16 to 30 hours before the experiments. The library compounds in DMSO solution were added to the cells in assay plates and incubated 24 hours at 39C (for mutant p53 conformation) or 32C (for normal p53 conformation as control). An ATP_lite assay kit (PerkinElmer) was used to determine the cell viability. Tomaxifen (100uM) was used as the positive control for cell killing. Data were normalized to the controls for basal activity (DMSO only) and 100% killing (100uM tamoxifen). AC50 values were determined from concentration-response data modeled with the standard Hill equation. P53 assay protocol: 1. Reagent; 5 uL H1299-p53A138V or H1299-neo cell cells/well 2. Time; overnight; 37C incubation 3. Compounds; 23 nL; 5.9 nM to 46 uM 4. Controls; 23 nL; Tamoxifen 100 uM 5. Time; 24 hr; 37C incubation 6. Reagent; 3 uL; ATP_Lite reagent 7. Time; 20 min; Room Temperature 8. Detection; Luminescence; Viewlux plate reader Keywords: p53, synthetic lethal, cancer, cell viability, cytotoxicity, H1299 cell line, luminescence, MLSMR, MLSCN, NIH Roadmap, qHTS, NCGC
(In qHTS, concentration-response curves come from the screen itself.)
With `Cc1nnc(NC(=O)CSc2nc3c([nH]c4ccccc43)c(=O)n2-c2cccc(Cl)c2)s1`, the “activity change, negative = cytotoxicity” value was -0.819% (inactive).

Consider `Cc1ccc(F)cc1NC(=O)c1cccc(N(C)C)c1`, for which the “activity change, negative = cytotoxicity” value is -9.85% (inactive).

`CCc1ccc(NC(=O)CN2C(=O)C(c3ccccc3)=NC23CCCCCC3)cc1`: the “activity change, negative = cytotoxicity” value was 12.1% (inactive).

Consider `COC(=O)c1ccccc1NC(=O)Cn1c(=O)cc(C)c2c(C)nn(-c3cccc(Cl)c3C)c21`, for which the “activity change, negative = cytotoxicity” value is 1.69% (inactive).

Regarding `Cc1cccc(N2CCN(C(=O)CCn3c(=O)c4cccn4c4cccnc43)CC2C)c1` (stereo unspecified), the “activity change, negative = cytotoxicity” value was 3.1% (inactive).

`COc1ccc(/C=C/NC(=O)Cc2ccc(OC)c(OC)c2)cc1`: the activity change, negative = cytotoxicity is -5.23% [at 9.22 µM] (inactive) and 5.05% [at 9.22 µM] (inactive).

`COc1ccc(C(=O)Nc2onc3c2CCCC3)cc1`: the Potency is 10 µM (active).

For the molecule `CCN(CC)c1ccc(NC(=O)CN2CCN(CC(=O)Nc3ccc(Cl)cc3)CC2)cc1`, the “activity change, negative = cytotoxicity” value was -4.64% (inactive).

As to `Cc1cc(C)c(NC(=O)CCc2c(C)nc3c(c(C)nn3C(C)(C)C)c2C)c(C)c1`, the “activity change, negative = cytotoxicity” value is 7.76% (inactive).

Take `O=C(Nc1ncccn1)c1cccs1`: the “activity change, negative = cytotoxicity” value was -9.12% (inactive).

For the molecule `COc1ccc(NC(=O)c2sc3nc[nH]c(=O)c3c2C)cc1`, the “activity change, negative = cytotoxicity” value is 2.8% (inactive).

With `Cc1nn2c(=O)cc(COC(=O)c3ccccc3NC(=O)COc3ccccc3C)nc2s1`, the “activity change, negative = cytotoxicity” value is -2.82% (inactive).

As for `CCC(=O)Oc1cccc(C(=O)Nc2ccc(-c3nnc(-c4ccco4)o3)cc2)c1`, the “activity change, negative = cytotoxicity” value is -15.6% (inactive).

Regarding `CCOC(=O)N1CCc2c(sc(NCc3cccc(F)c3)c2C(=O)Nc2ccccc2OCC)C1`, the “activity change, negative = cytotoxicity” value was 19.6% (inactive).

`O=C(Nc1ccc(NC(=O)c2cccs2)cn1)c1ccco1`: the Potency is 6.31 µM (active).

Regarding `c1ccc(-c2nc(NCc3ccco3)c3ccccc3n2)cc1`, the “activity change, negative = cytotoxicity” value was 1.53% (inactive).

`Cc1ccc(CSc2nc3cccnc3n2Cc2ccc(C(=O)NC3CC3)cc2)cc1`: the Potency was 2.24 µM (active).

Regarding `Cc1cc(/C=N/n2cnnc2)c(C)n1-c1cccc(C(=O)O)c1`, the “activity change, negative = cytotoxicity” value is -3.07% (inactive).

Regarding `Cn1c(=NC(=O)c2cnccn2)sc2ccccc21`, the Potency is 15.8 µM (active).

`CCc1ccc2ncc3c(-c4ccc(C)cc4)nn(CC(=O)NCc4ccccc4)c3c2c1`: the “activity change, negative = cytotoxicity” value was -5.08% (inactive).

Consider `Cc1ccc(NC(=O)CSc2nc3c([nH]c4ccccc43)c(=O)n2-c2ccccc2)c(C)c1`, for which the “activity change, negative = cytotoxicity” value was -0.407% (inactive).

Turning to `c1ccc2[nH]c(NCCN3CCOCC3)nc2c1`, the “activity change, negative = cytotoxicity” value was -0.862% (inactive).

Take `COC(=O)c1ccc2c(=O)n(CC3CCCO3)c(=S)[nH]c2c1` (stereo unspecified): the “activity change, negative = cytotoxicity” value is 6.83% (inactive).

For `O=C(CCSCc1ccccc1F)N1CCN(c2ccc(Cl)cc2)CC1`, the “activity change, negative = cytotoxicity” value was -8.82% (inactive).

In the case of `Cc1[nH]c2ccccc2c1C(c1ccccc1)c1cccs1` (stereo unspecified), the “activity change, negative = cytotoxicity” value is 3.42% (inactive).

Turning to `Cc1ccc2nc(COc3cccc(NC(=O)Nc4ccc(C)c(Cl)c4)c3)cc(=O)n2c1`, the “activity change, negative = cytotoxicity” value is 13.2% (inactive).

`NC(=O)c1ccccc1NC(=O)c1ccccc1F`: the “activity change, negative = cytotoxicity” value was -1.7% (inactive).

Regarding `Cn1c(=O)c(C(=O)O)nn(-c2ccccc2)c1=O`, the “activity change, negative = cytotoxicity” value was -8.15% (inactive).

For the molecule `CCOC(=O)c1cc2c(=O)n3ccccc3nc2n(CC2CCCO2)c1=NC(=O)c1ccccc1Br` (stereo unspecified), the “activity change, negative = cytotoxicity” value is 3.37% (inactive).

Consider `Cc1ccccc1NC(=O)c1ccccc1`, for which the “activity change, negative = cytotoxicity” value was -3.24% (inactive).

With `CCOc1ccc(C(=O)c2cn(Cc3ccccc3OC)c3ccc(F)cc3c2=O)cc1`, the “activity change, negative = cytotoxicity” value was 10.8% (inactive).

With `CCOc1ccc(-c2nnc(-c3ccco3)o2)cc1`, the Potency is 10 µM (active).

`O=C(CCc1cn(Cc2ccc(F)cc2)c2ccccc12)NC1CCCCC1`: the “activity change, negative = cytotoxicity” value is 1.41% (inactive).

Take `CCc1ccc2oc(-c3ccc(C)c(NC(=O)/C=C/c4ccco4)c3)nc2c1`: the “activity change, negative = cytotoxicity” value was -25.8% (inactive).

As to `O=C(Nc1cccnc1)c1noc2c1CCCCC2`, the Potency is 12.6 µM (active).

Take `CCn1c(CN2CCC(C)CC2)nc2cc(NC(=O)c3ccccc3[N+](=O)[O-])ccc21`: the “activity change, negative = cytotoxicity” value is 2.93% (inactive).

`COc1ccc(-c2ccc(=O)n(CC(=O)Nc3ccc(Br)cc3F)n2)cc1`: the “activity change, negative = cytotoxicity” value is -22.2% (inactive).

Consider `O=C1Nc2c(Br)cc(Br)cc2C1(O)N1CCOCC1` (stereo unspecified), for which the Potency was 12.6 µM (active).

As for `CCOC(=O)c1nnn(CC(=O)NC(=O)Nc2ccccc2F)c1C(=O)OCC`, the “activity change, negative = cytotoxicity” value was -0.4% (inactive).

On to `CCN1CCN(Cc2c(O)ccc3oc(C)c(C(=O)Nc4ccc(C)cc4C)c23)CC1`, for which the “activity change, negative = cytotoxicity” value was 9.54% (inactive).

`Cn1c(=NC(=O)CSCC(=O)N2CCOCC2)sc2ccccc21`: the “activity change, negative = cytotoxicity” value is -3.86% (inactive).

With `O=C(Cn1c(=O)sc2ccccc21)Nc1nc2c(s1)CCCC2`, the “activity change, negative = cytotoxicity” value was -2.62% (inactive).

Turning to `Cc1cc(=O)c2cc(C(=O)Nc3cccc(C)c3C)ccc2[nH]1`, the “activity change, negative = cytotoxicity” value was 1.75% (inactive).

As to `CC(C)(C)c1csc(NC2=NS(=O)(=O)c3ccccc32)n1`, the Potency is 12.6 µM (active).

For the molecule `O=C(Nc1cccc(NC(=O)c2ccc(Br)cc2)c1)c1ccccc1`, the “activity change, negative = cytotoxicity” value was -4.77% (inactive).

As for `O=C(c1ccc(Cl)cc1)n1nc(-c2cccnc2)nc1NCc1ccc(F)cc1`, the “activity change, negative = cytotoxicity” value is 12.6% (inactive).

`COc1ccc(C(=O)Nc2nncs2)c(OC)c1`: the “activity change, negative = cytotoxicity” value was -22% (inactive).

For `CCOc1ccc(NC(=O)c2ncoc2-c2ccco2)cc1`, the Potency is 12.6 µM (active).

As for `Cc1ccc2cc3cc(C(=O)N4CCCCCC4)oc3nc2c1`, the Potency is 10 µM (active).

For the molecule `CCOCCCNC(=O)c1ccc2nc(CCc3ccccc3)oc2c1`, the “activity change, negative = cytotoxicity” value is -3.08% (inactive).

`CCCCc1nn2c(=O)cc(COC(=O)c3ccccc3NC(=O)C(C)(C)C)nc2s1`: the “activity change, negative = cytotoxicity” value was -3.39% (inactive).
